Among the data in PubChem BioAssay (NCI) are growth values, retold here.

This is part of a sample that, as a whole, favours compounds with a hit. Of some 83,000 tested, about 20% had one in any assay.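 Single-concentration screen, 48 h exposure, 96-well plates. Endpoint: percent growth. Below 10 = active.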 Values without a mark were called inactive. Activity calls are given as the source filed them.

In this test the test system is HL-60(TB) leukemia. The experiment in a line: NCI-60 one-dose screen, 48 h (100 = growth as untreated, 0 = no growth, -100 = all killed). Particulars: 10 µM unless noted.
Consider `O=C(O)c1ccc(-c2ccc(/C=N/Nc3nc(Nc4ccccc4)nc(N4CCCCC4)n3)o2)cc1`, for which the growth was 66.4%.
For `COc1ccc2[nH]c(=O)c3c4ccccc4cn3c2c1` the value was -28.4% (active); for `CCCCCCCCCCCC[n+]1ccccc1`, -49.7% (active); for `C#C[C@@]1(O)[C@@H](CO)O[C@@H](n2cnc3c(-c4ccccc4)ncnc32)[C@@H]1O`, 102%.
With `CC1(C)[C@@H](O)CC[C@]2(C)[C@H]3CC[C@@H]4[C@H]5[C@H](c6cn(-c7ccccc7)nn6)CC[C@]5(CO)CC[C@@]4(C)[C@]3(C)CC[C@@H]12` the figure was 74.8%.
With `NC(=NCCCOc1ccc(F)cc1)Nc1ccc(Cl)cc1` the figure was 72%; with `Cc1sc2nc(NCCN)[nH]c(=O)c2c1C`, 115%; with `Cc1c(C(=O)N[C@@H](Cc2ccccc2)C(=O)C(=O)NCc2ccc(F)cc2)[nH]c2ccccc2c1=O`, 96.8%.
For `O=C(/C=C/c1ccc(C(F)(F)F)cc1)Nc1ccc(C=C2c3ccccc3C(=O)c3ccccc32)cc1`, the growth was 11.2%.
With `c1cc(NCCc2ccncc2)nc(-n2cnc3ccccc32)c1` the figure was 67.7%; with `CC(C)c1ccc(C(=O)Nc2sc3c(c2C#N)CCC(=O)C3)cc1`, -16.7% (active).
As for `COc1cc(-c2cc(-c3ccc(Nc4nc(Nc5ccccc5)nc(Nc5ccc(Cl)cc5)n4)cc3)nc(N)n2)cc(OC)c1OC`, the growth was 96.8%.
With `CC1=CN2C(=O)C3C4=C(CCCC4)SC3N=C2CN1c1c(C)cccc1C` (configuration not stated) the figure was -9.4% (active).
For `O=C(CCl)NNc1nccc(Nc2ccc(S(=O)(=O)Nc3ccncc3)cc2)n1` the value was 36.5%; for `O=C(CCCCCCN1CC(=O)N2[C@@H](c3ccccc3Cl)c3[nH]c4ccccc4c3C[C@H]2C1=O)NO`, 55%; for `CC(C)c1ccc2c(c1)CC[C@H]1[C@](C)(C(=O)OCC#CCN3CCCC3)CCC[C@]21C`, 55.5%.
For `N#CC1=C(N)Oc2c(ccc3ccccc23)C1c1ccccc1` (configuration not stated) the value was -22.3% (active); for `CCN1C(=O)N(CC)C2Nn3c(s/c(=C4\C(=O)N(C(C)C)c5ccccc54)c3=O)=NC21` (configuration not stated), 6.28% (active).
As to `CC1(C)CC(=O)C2=C(C1)Nc1cc3c(cc1C2c1ccc(F)cc1)OCO3` (configuration not stated), the growth is 90.2%.
For `CC(=O)Nc1c(Cl)cc(Cl)c2c1Cc1cc([N+](=O)[O-])ccc1-2` the value was 89.8%; for `COc1cccc(-c2cc(-c3cccc(NS(C)(=O)=O)c3)nc(N)c2C#N)c1O`, 2.21% (active); for `Nc1nc2ccc(CNc3ccc(C(=O)NC(CC(=O)O)C(=O)O)cc3)cc2c(=O)[nH]1` (configuration not stated), 4.48% (active).
For `O=S(=O)(NCCCNc1cc(-c2cn(-c3ccccc3)nc2-c2cccc(O)c2)ccn1)c1ccc(F)cc1` the value was 30.5%; for `CN1C(=O)/C(=C\c2c(Cl)cccc2Cl)c2ccccc21`, 80.9%.
For `O=C(Nc1cccc(-n2cc(-c3ccncc3)c(-c3ccc(O)c(Cl)c3)n2)c1)c1cccc(C(F)(F)F)c1` the value was 13.3%; for `COc1ccc2c(c1)N(CCO)C1=C(C(=O)OC1)C2c1cc(OC)c(OC)c(OC)c1` (configuration not stated), -16.7% (active); for `Cc1ccc(C(=O)N(CCCN)[C@@H](c2nc3cc(Cl)ccc3c(=O)n2Cc2ccccc2)C(C)C)cc1`, -58.3% (active).
In the case of `c1ccc(Nc2nc3c(s2)CCc2c[nH]cc2-3)nc1`, the growth was 2.15% (active).
For `CCCCNC(=O)Oc1ccc(/C(=C(\C)c2ccccc2)c2ccc(OCCN(CC)CC)cc2)cc1` the value was 21.3%; for `CCN=c1cc2sc3cc(NCC)c(C)cc3nc-2cc1C`, 2.7% (active); for `COc1cc2c3c(c1)nc(C)n3CCC2`, 99.7%.
Consider `CN1CCN(Cc2ccc(NC(=O)c3cncc(C#Cc4cncc5nccnc45)c3)cc2C(F)(F)F)CC1`, for which the growth is 1.66% (active).
For the molecule `Oc1ccccc1/C=N\NC(=S)Nc1ccc(F)cc1`, the growth is -10.3% (active).
For `CC(C)CNc1nc(N=[N+]=[N-])nc(NCC(C)C)n1` the value was 48.9% [100 µM].
For `Cc1nn2c(-c3nc4cc(Cl)c(Cl)cc4[nH]3)c(-c3ccc(F)cc3)nc2s1` the value was 106%; for `COc1ccc(/C=C2/CCc3cc4ccc(OC)cc4[o+]c32)c(O)c1`, 60.8%.
With `CCC(=O)Oc1cc(/C=C/C(=O)O[C@H]2C[C@H]3CN4CCc5c([nH]c6cc(OC)ccc56)[C@@H]4C[C@@H]3[C@@H](C(=O)OC)[C@@H]2OC)ccc1OC` the figure was 16.3%.
